This assay has as its target Muscarinic acetylcholine receptor M1 (Homo sapiens) (UniProt P11229). Briefly: Cholinergic receptor muscarinic 1 (CHRM1) small molecule agonists, cell-based qHTS assay (AID 1963589). Also: nearly all actives have a fitted effect of over 35% in size. In a few lines: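 Fluorescent calcium dye reports M1 activation in stably transfected CHO cells. Compounds, 15 concentrations, added after 1 h dye loading at 37 C; kinetic reading at 1 sec intervals.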
In general terms: Quantitative high-throughput screening tests each substance at several concentrations.

The source made the active and inactive calls. Entries that show only a call come without a potency. Calls follow the shape of the full dose curve. Peptide text beside a SMILES is read from it.

Muscarinic acetylcholine receptor M1 (Homo sapiens), sequence (P11229 whole entry, looked up): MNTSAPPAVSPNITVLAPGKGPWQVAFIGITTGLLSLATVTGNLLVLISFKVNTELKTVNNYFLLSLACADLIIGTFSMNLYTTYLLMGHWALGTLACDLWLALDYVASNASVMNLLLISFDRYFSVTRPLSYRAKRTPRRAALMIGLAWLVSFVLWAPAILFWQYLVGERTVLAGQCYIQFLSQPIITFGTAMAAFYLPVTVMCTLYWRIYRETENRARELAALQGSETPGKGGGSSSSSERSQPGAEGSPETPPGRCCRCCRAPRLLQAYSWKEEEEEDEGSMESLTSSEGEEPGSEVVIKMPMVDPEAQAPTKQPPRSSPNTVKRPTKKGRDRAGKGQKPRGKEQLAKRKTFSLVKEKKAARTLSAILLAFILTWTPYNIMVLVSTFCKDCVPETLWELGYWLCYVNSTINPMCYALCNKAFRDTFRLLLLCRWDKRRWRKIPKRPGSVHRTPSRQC

For the molecule `O=[Se](O)O`, the Potency entry was “inactive”.

Turning to `CCC(C)OC(=O)c1ccc(O)cc1` (centres undefined), the Potency entry was “inactive”. As to `Nc1cccc(N)c1`, the Potency result is “inactive”.

Turning to `COC(=O)[C@H](Cc1ccccc1)NC(=O)[C@@H](N)CC(=O)O` (H-Asp-Phe-OMe), the Potency result is “inactive”.

As to `C=CCNC(N)=S`, the Potency result is “inactive”. As to `CCCCC(CC)COC(=O)c1ccc(N(C)C)cc1` (centres undefined), the Potency result was “inactive”. The value for `CCCCCCCCCCCCOC(=O)c1cc(O)c(O)c(O)c1` was “inactive”.

Turning to `CCCCCCCCCCCCCCCC[N+](C)(C)Cc1ccccc1`, the Potency result is “inactive”. As to `CC1(C)CC(N)CC(C)(CN)C1` (centres undefined), the Potency entry is “inactive”.

`CCCCCCC=O`: the Potency result is “inactive”. In the case of `CC(=O)Nc1ccc(C(=O)CCl)cc1`, the Potency result is “inactive”. As to `Cc1cc(C)c(O)c(C)c1`, the Potency result is “inactive”. As for `O=C(c1cc(O)c(O)c(O)c1)c1ccc(O)c(O)c1O`, the entry is “inactive”; as for `NC(N)=NC(N)=NCCc1ccccc1`, “inactive”; as for `CCCCC/C=C\C/C=C\CCCCCCCC(=O)O`, “inactive”. The value for `CCOC(=O)c1ccc(O)cc1` was “inactive”. As for `CC1(C)NC(=O)N(c2ccc([N+](=O)[O-])c(C(F)(F)F)c2)C1=O`, the entry is “inactive”.

Regarding `O=S(=O)(O)c1ccc2cc(O)ccc2c1`, the Potency result was “inactive”. The value for `Cc1cc(=O)oc2cc(O)ccc12` was “inactive”; that for `[O-]/[N+](=N\O)c1ccccc1` was “inactive”. The value for `C#CCN(C)Cc1ccccc1` was “inactive”. As for `C=C(C)C(=O)OCCC[Si](OC)(OC)OC`, the entry is “inactive”; as for `O=Cc1ccc(CO)o1`, “inactive”.

As for `CC(CCC(=O)O)(c1ccc(O)cc1)c1ccc(O)cc1`, the Potency entry is “inactive”. `CCCCCCCCCCCCCC(=O)OC(C)C`: the Potency result was “inactive”. The value for `O=C(c1ccc(O)cc1)c1ccc(O)cc1O` was “inactive”; that for `CCC(=O)O` was “inactive”. The value for `C=C(C)C(=O)O` was “inactive”. For the molecule `C[C@]12CC[C@@H]3c4ccc(O)cc4C[C@@H](CCCCCCCCCS(=O)CCCC(F)(F)C(F)(F)F)[C@H]3[C@@H]1CC[C@@H]2O` (some centres undefined), the Potency result was “inactive”.

With `CCN1CCCC1=O`, the Potency entry was “inactive”. Regarding `CCCCNC(=O)NS(=O)(=O)c1ccc(C)cc1`, the Potency entry is “inactive”. As to `O=C(O)Cc1c[nH]c2ccccc12`, the Potency entry was “inactive”.

As for `CC1=C(/C=C/C(C)=C/C=C/C(C)=C/C(=O)Nc2ccc(O)cc2)C(C)(C)CCC1`, the Potency entry was “inactive”.

Take `CCCCCCOC(C)=O`: the Potency entry is “inactive”.

In the case of `Brc1cc(Oc2cc(Br)c(Br)c(Br)c2Br)c(Br)c(Br)c1Br`, the Potency result was “inactive”. As to `CCCCCCCCCCCC(=O)OC`, the Potency result is “inactive”.

Consider `CC(=O)CCc1ccccc1`, for which the Potency entry was “inactive”. The value for `CCN(CCN)c1cccc(C)c1` was “inactive”.

With `CC(=O)c1ccc(S(=O)(=O)NC(=O)NC2CCCCC2)cc1`, the Potency result is “inactive”. As for `Nc1ccc(Nc2ccccc2)cc1`, the entry is “inactive”. The value for `CCCCCCCCC/C=C/CC1CC(=O)OC1=O` (centres undefined) was “inactive”. As for `CCOCC(=O)O`, the entry is “inactive”. Regarding `C=C(C)C(=O)OCCOC(=O)C(=C)C`, the Potency result was “inactive”. As for `CN(C)CCOCCN(C)C`, the entry is “inactive”; as for `O=C(O)c1ccc(O)cc1`, “inactive”; as for `Nc1ncnc2nc[nH]c12`, “inactive”. As for `C=CCc1ccc(OC)c(OC)c1`, the entry is “inactive”; as for `NCCOCCO`, “inactive”. The value for `O=S(=O)(O)c1ccc2ccccc2c1` was “inactive”. For `CCc1cccc(CC)c1N`, the Potency result is “inactive”.

`C=CCCCCCCCCC(=O)O`: the Potency result is “inactive”. For the molecule `C=CCNCC=C`, the Potency result was “inactive”. With `C=C(C)C(=O)OCCCCCCCCCCCC`, the Potency result was “inactive”. The value for `CC(=O)OCc1ccc2c(c1)OCO2` was “inactive”; that for `Nc1cc(Cl)c(-c2cc(Cl)c(N)cc2Cl)cc1Cl` was “inactive”; that for `O=c1n(CC2CO2)c(=O)n(CC2CO2)c(=O)n1CC1CO1` (centres undefined) was “inactive”.

As to `COC(=O)c1ccc(C=O)cc1`, the Potency result was “inactive”. The value for `Nc1cc([N+](=O)[O-])ccc1C(=O)O` was “inactive”. As for `C=C1C2CCC(C2)C1(C)C` (centres undefined), the entry is “inactive”; as for `C=CC(C)(C)C`, “inactive”; as for `CCCOC(=O)NCCCN(C)C`, “inactive”. The value for `Cc1ccc(C(C)C)c(O)c1` was “inactive”; that for `CCOc1ccc(NC(=O)CC(C)O)cc1` (centres undefined) was “inactive”; that for `O=C1CCc2ccccc2O1` was “inactive”. For `COC(=O)c1cccnc1`, the Potency result is “inactive”. As to `Cc1ccc(S(=O)(=O)N=C=O)cc1`, the Potency result was “inactive”.

For the molecule `Nc1cc(Cl)c(N)c(Cl)c1`, the Potency entry is “inactive”. Consider `Cc1ccc(C)c(C)c1`, for which the Potency entry was “inactive”. As for `CCCCCCCCCCC(CO)CCCCCCCC` (centres undefined), the entry is “inactive”.
